Screening results deposited in PubChem by National Center for Advancing Translational Sciences (NCATS).
The full list was thinned out, with hits kept by preference.
12-LOX inh = inhibitors of human 12S-lipoxygenase ALOX12; 580,000 compounds, 1.1% hits; purified 12hLO, xylenol orange hydroperoxide absorbance; P18054; Potency, µM (top dose mostly 108 µM), usual class: inhibitors; AID 1671190
Target sequence (P18054 whole entry, looked up): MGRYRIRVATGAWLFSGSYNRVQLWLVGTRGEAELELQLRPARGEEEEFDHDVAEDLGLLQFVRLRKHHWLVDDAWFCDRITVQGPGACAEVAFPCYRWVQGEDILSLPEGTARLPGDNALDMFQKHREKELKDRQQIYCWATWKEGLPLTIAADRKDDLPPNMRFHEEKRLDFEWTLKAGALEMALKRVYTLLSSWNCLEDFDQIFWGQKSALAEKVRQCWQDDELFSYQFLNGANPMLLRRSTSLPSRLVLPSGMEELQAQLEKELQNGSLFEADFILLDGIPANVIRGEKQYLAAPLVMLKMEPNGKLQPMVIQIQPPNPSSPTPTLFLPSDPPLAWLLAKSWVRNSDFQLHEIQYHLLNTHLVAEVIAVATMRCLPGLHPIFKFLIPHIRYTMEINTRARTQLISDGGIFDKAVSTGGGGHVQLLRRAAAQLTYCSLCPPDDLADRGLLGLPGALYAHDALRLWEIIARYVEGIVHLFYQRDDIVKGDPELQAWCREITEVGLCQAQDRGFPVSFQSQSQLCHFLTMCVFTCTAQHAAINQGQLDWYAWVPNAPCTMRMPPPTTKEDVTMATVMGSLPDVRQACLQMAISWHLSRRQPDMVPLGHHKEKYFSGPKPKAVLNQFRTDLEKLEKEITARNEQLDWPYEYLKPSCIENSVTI
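Hydroperoxide product was detected by ferrous iron/xylenol orange as the 573 to 405 nm absorbance ratio. Arachidonic acid at 40 uM (final) was turned over for 30 min at room temperature by 150 nM human 12hLO, pH 7.0 Hepes buffer, after 15 min compound preincubation.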
HT1080NT lethal = kills 2HG-producing HT-1080-NT fibrosarcoma cells. HT-1080-NT fibrosarcoma viability, CellTiter-Glo ATP luminescence, 48 h. Potency, µM (series often up to 46.1 µM), usual class: cytotoxic. 360,000 compounds, 1.6% hits. AID 686970;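 further: NT is the 2HG producing partner of a matched IDH1 knockdown line; nearly all actives have a fitted effect of over 55% in size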
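Viability of the 2HG-overproducing fibrosarcoma line after 48 hours of compound exposure at 37 degrees C was determined by luminescence with CellTiter-Glo, and concentration-effect curves were then fitted and categorized.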
TDP1 cell CPT = DT40-hTDP1 cell growth loss with CPT; chicken DT40 Tdp1-/-;hTDP1 cells + 20 nM CPT, ATP luminescence, 48 h; Potency, µM (highest dose often 46.2 µM), most hits filed as inhibitors; 420,000 compounds, 12% hits; AID 686979; further: nearly all actives have a fitted effect of over 55% in size
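Cell growth measured by CellTiter-Glo luminescence after a minimum 48 h, 37 C compound exposure with 20 nM CPT in Tdp1-knockout DT40 cells stably expressing hTDP1, seeded 400/well; qHTS titration format.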
IL-1B inflam inh = inflammasome signaling inhibition, IL-1 beta readout; THP-1 LPS/ATP IL-1B secretion, AlphaLISA, 16 h; active compounds read low; activity change, % at 57.5 µM; 360,000 compounds, 4.7% hits; in the data active means activity change below about -50%; inconclusive means mostly about -30% to -49%
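THP-1 cells pretreated 1 hr with compounds (up to 57.5 uM final), then stimulated with LPS (250 ng/mL final) plus ATP (1.25 mM final); secreted IL-1B measured by AlphaLISA after 16 hr, decreased signal indicating inhibition.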
TDP1 cell noCPT = qHTS for Inhibitors of human tyrosyl-DNA phosphodiesterase 1 (TDP1): qHTS in cells in absence of CPT | AID 686978, 2013 | Potency, µM (highest dose often 46.2 µM), actives largely listed as inhibitors | 420,000 compounds, 15% hits | DT40 Tdp1-/- hTDP1 cells, no CPT, ATP luminescence, 48 h; further: nearly all actives have a fitted effect of over 55% in size
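Readout: luminescence from CellTiter-Glo after 30 min in the dark at RT. Cells: DT40 Tdp1-/- with stable hTDP1, 400/well. Exposure: compounds alone, ≥48 hr, 37 °C.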
HT1080 IDH1KD tx = kills HT-1080 cells with IDH1 knockdown. HT-1080 IDH1 knockdown viability, ATP luminescence, 48 h. Potency, µM (doses to about 46.1 µM), actives largely listed as cytotoxic. 360,000 compounds, 2% hits
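After a 2 h attachment period, IDH1KD HT-1080 cells took pin-transferred compound for 48 h at 37 °C; ATP-based luminescence after 10 min room-temperature reagent incubation reported viability.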
Hits are given with their value; - = inactive; ? = inconclusive; . = not tested or not shown; [ ] = another dose, or the depositor's remark. Unless noted, the call rests on the fitted dose curve; in most records, active means well fitted curve in the direction sought with a large enough effect; inconclusive means small, poorly fitted or top-dose-only effect, or another doubt; inactive means no such curve, though single readings can be large; an effect the other way counts as inactive or inconclusive.

SMILES | 12-LOX inh | HT1080NT lethal | TDP1 cell CPT | IL-1B inflam inh | TDP1 cell noCPT | HT1080 IDH1KD tx
CCCCN1C(=O)[C@@H]2C[C@@H](O)CN2C2(CN(Cc3ccc(F)cc3)C2)C1=O | - | . | . | . | . | .
COCCOC1CCOC2(CCN(C(=O)c3cccc(C)c3)CC2)C1 (configuration not stated) | - | . | . | . | . | .
Cn1c(=O)c2nc(SCc3cccc(F)c3)n(C)c2n(C)c1=O | - | . | . | . | . | .
Cc1ccc(NC2(c3nnnn3-c3c(C)cccc3C)CCCC2)cc1 | - | . | . | . | . | .
CC(C)(C)c1ccc(C(CNC(=O)c2cc(-c3cccs3)on2)N2CCOCC2)cc1 (configuration not stated) | - | . | . | . | . | .
CS(=O)(=O)c1ccc(C(=O)OCC(=O)NC(=O)C2CCCCC2)cc1[N+](=O)[O-] | - | ? | 9.2µM | -60.3 | ? | ?
CC(=O)N1CCN(C(=O)c2cnc(-c3cccnc3)nc2)CC(O)C1 (configuration not stated) | - | . | . | . | . | .
O=c1c2c3c(sc2ncn1/N=C/c1ccc([N+](=O)[O-])o1)CCCC3 | ? | ? | 2.59µM | -89.3 | 2.31µM | ?
Cn1nc(C(=O)Nc2nc3ccccc3[nH]2)c2ccccc2c1=O | - | - | 18µM | - | 16µM | -
COCCNc1oc(-c2ccc(COc3ccc(OC)cc3)o2)nc1C#N | ? | . | - | . | ? | .
Cc1cccc(CN2CCN(C3CN(Cc4cn(Cc5ccc(F)cc5)nn4)S(=O)(=O)C3)CC2)c1 (configuration not stated) | ? | - | ? | - | ? | -
O=C(C1=C[C@H](c2ccccc2)C[C@H](OCCCCO)O1)N1CCN(Cc2ccc3c(c2)OCO3)CC1 | - | - | ? | - | - | -
CCN(CC)S(=O)(=O)c1ccc(N2CCN(c3cccc(OC)c3)CC2)c([N+](=O)[O-])c1 | - | - | 13µM | - | 8.2µM | ?
COc1ccc(NC(=O)CSc2nc3sc(C)cc3c(=O)n2C)c(OC)c1 | - | ? | ? | - | 18µM | -
O=C(COC(=O)C1CC(=O)N(c2nc(-c3ccc(Cl)cc3)cs2)C1)c1ccc(Cl)cc1 (configuration not stated) | - | . | . | . | . | .
O=C(Nc1nc(-c2ccccn2)cs1)c1ccc(Br)s1 | - | 2µM | 1µM | - | 0.65µM | 1.4µM
COc1ccc(CNC(=O)COc2cc3c(c4oc(=O)cc(C)c24)CCC(C)(C)O3)cc1OC | - | - | 21µM | ? | 23µM | -
CC1=C[C@@H](CN2CCN(C)CC2)[C@H](C(C)C)C[C@H]1Cc1nnc(-c2ccc(C)cc2)o1 | - | . | . | . | . | .
CN(Cc1ccco1)C(=O)Cc1cccn1-c1ccc(F)cc1 | - | . | . | . | . | .
CC(C)COc1ccc(C(=O)Nc2nonc2-c2ccc(OC(C)C)cc2)cc1 | - | . | . | . | . | .
Cc1nc2ncnn2c(N2CCN(S(=O)(=O)c3ccc(Br)cc3)CC2)c1C | - | - | ? | - | 4.6µM | -
C/C(=C\C(=S)Nc1ccccc1)Nc1ccccc1 | ? | - | 15µM | - | 16µM | -
O=C(Cc1ccc(Cl)cc1)N1CCC(c2n[nH]c(=O)n2Cc2ccc(F)cc2)CC1 | 14µM | . | . | . | . | .
COc1ccc(/C(N)=N/OC(=O)c2cccs2)cc1OC | - | - | 12µM | ? | ? | -
Cc1[nH]c(I)c(C)c1C=O | 14.1µM | . | . | . | . | .
